The source of these data is ChEMBL document CHEMBL4513216, “Probing the Open Global Health Chemical Diversity Library for Multistage-Active Starting Points for Next-Generation Antimalarials” (ACS Infect Dis, 2020).

SMILES strings stand for the structures. About 2,100 (3.2%) of roughly 65,000 compounds showed an effect of 50% or more. The median lay at about -52%. For the sample, strong results were picked, then their nearest neighbours and some compounds at random.

This assay has as its system Plasmodium falciparum. Kind of assay: Screen against P. falciparum Asexual Blood Stage (ABS), at 5uM. To be noted: tested at 5 uM. Format: functional, Dd2.
`CCN(c1ccc(C(=O)NCc2ccnc(C)n2)cc1)C(C)C`: the INHIBITION was determined as 22.7%.

As for `Cn1nc(CN2CCCC2)c2c1CN(c1cnccn1)CC2`, the INHIBITION is given as -56%.

For `COc1ccccc1N1CCC(CNS(=O)(=O)c2cccs2)C1` (stereo unspecified), the INHIBITION was 7.44%.

On to `Cc1ccc(-c2cn[nH]c2C2CCCN(c3ncccn3)C2)cc1` (stereo unspecified), for which the INHIBITION is on record as -1.86%.

For `Cc1cc(C)c(CNC(=O)CCC2CCCO2)c(=O)[nH]1` (stereo unspecified), the INHIBITION was 53.2%.

In the case of `COc1cccc(OCCNCc2ccccc2)c1`, the INHIBITION is given as 34.7%.

As to `O=S(=O)(c1ccc(Cl)s1)N1CCCn2ncnc21`, the INHIBITION was found to be -131%.

On to `O=C(CCN1C(=O)CCC1=O)Nc1ccc(OCC(F)(F)F)nc1`, for which the INHIBITION is recorded as -54.8%.

On to `CSCc1ccc(CNC2CCCN(c3ccc(C)nn3)C2)o1` (stereo unspecified), for which the INHIBITION was -38.5%.

As to `Oc1cccc(-c2cc(C3CCN(Cc4cncnc4)C3)ccn2)c1` (stereo unspecified), the INHIBITION is reported as -15.3%.

With `CCc1nc(C)c(C(=O)NCCNC(=O)c2cccs2)s1`, the INHIBITION came to -96.9%.

For `Cc1cc(C(=O)N(CCN(C)C)Cc2ccc(Cl)cc2)no1`, the INHIBITION was determined as 53.4%.

For the compound `CCOCC1c2c(cnn2C)CCN1C(=O)c1ccncn1` (stereo unspecified), the INHIBITION is recorded as -224%.

Regarding `CN(C)C(=O)COc1ccccc1CN1CCCC2(C1)CN(C)C(=O)O2` (stereo unspecified), the INHIBITION is listed as -37.9%.

As to `CN1CCCC2(CCN(S(=O)(=O)c3ccc(-c4cnco4)s3)C2)C1=O` (stereo unspecified), the INHIBITION is reported as -16.8%.

For the compound `Cc1cc(C(=O)N2CCc3ncc(CN4CCCC4)n3CC2)no1`, the INHIBITION is reported as -1.1%.

As to `CCC1=N[C@@]2(CC[C@@H]3CN(Cc4ccc(F)cc4)C[C@@H]32)C(=O)N1C`, the INHIBITION was 40.2%.

On to `CO[C@H]1CCN(S(=O)(=O)c2cn(C)cn2)[C@H]1Cc1cccnc1`, for which the INHIBITION is -8.09%.

On to `Cc1nc(COCc2cnc3n2CCN(C)C3C)cs1` (stereo unspecified), for which the INHIBITION is reported as -63.4%.

Regarding `CCC(C)C(=O)Nc1ccc(CCN2CCOCC2)cc1` (stereo unspecified), the INHIBITION is -81%.

Turning to `Cn1cc(C2CCCN2Cc2csc(Cc3ccccc3)n2)cn1` (stereo unspecified), the INHIBITION was 13.8%.

Regarding `Cc1nccc(NCc2cncc3c2CCN(S(C)(=O)=O)C3)n1`, the INHIBITION worked out at -102%.

For the compound `CC(=O)Nc1cccc(OCCNC(=O)N(C)Cc2ccccc2)c1`, the INHIBITION is reported as -47.8%.

Consider `CN(C)CCN1CCO[C@H]2CN(Cc3cnn(C)c3)C[C@H]21`, for which the INHIBITION is -88.4%.

As to `COc1ccc2c(c1)C(=O)NC1(CC2)CCN(Cc2cccnc2)C1` (stereo unspecified), the INHIBITION amounted to -50.6%.

On to `NCC1CN(c2nc(-c3ccccc3)nc3c2CCNCC3)CCO1` (stereo unspecified), for which the INHIBITION was 69.5%.

As for `COc1ccc(CN2CCOCC3(CCN(C4CCOCC4)C3)C2)cc1` (stereo unspecified), the INHIBITION was 61%.

For `CN1CC2(CCC1=O)CCN(CC[C@@H](O)c1ccccc1)CC2`, the INHIBITION was -14%.

Regarding `O=C(NCc1ccco1)[C@H]1CC[C@@H]2[C@@H](CCN2Cc2cccnc2)O1`, the INHIBITION was -34.5%.

`CC(C)N1CCCC(Cc2cncc(Br)c2)CC1` (stereo unspecified): the INHIBITION is -20.1%.

As to `Cc1nc2ccn(C(C)C)c(=O)c2cc1C(=O)O`, the INHIBITION is reported as -39.7%.

For `CC1(C(=O)NCc2cccc(C(F)(F)F)c2)CCOCC1`, the INHIBITION is recorded as -26.5%.

Turning to `Cc1ccc(OC2(C(=O)NC(C)Cc3ccsc3)CCNCC2)cc1` (stereo unspecified), the INHIBITION came out at 52.5%.

In the case of `COCCN1CCN(C(=O)NC2CC2)Cc2ccc(C)nc21`, the INHIBITION was found to be -51.3%.

Turning to `CC(C)N1CCCN(c2nc(-c3cccnc3)nc3c2cnn3C)CC1`, the INHIBITION was 43.8%.

On to `Cc1sc2ncnc(N3CCC(N(C)Cc4cnn(C)c4)CC3)c2c1C`, for which the INHIBITION is 23.5%.

Regarding `Cc1cc(C(=O)N[C@H]2CN(CCC(N)=O)C[C@@H]2C2CC2)sc1C`, the INHIBITION is listed as -43.8%.

`COCC(O)CNC(=O)Nc1ccc(Cl)cc1-n1cccc1` (stereo unspecified): the INHIBITION is on record as -45.8%.

For the compound `Clc1ccc2nc(N3CCC(NCCCC4CCOC4)CC3)sc2c1` (stereo unspecified), the INHIBITION was 66.2%.

In the case of `CN1CCO[C@@H]2CN(S(=O)(=O)c3ccccc3F)CC[C@@H]2C1`, the INHIBITION worked out at 50.3%.

`NC(=O)c1cc(C2CCCN(CCc3ccc4c(c3)CCO4)C2)n[nH]1` (stereo unspecified): the INHIBITION is on record as -88.6%.

On to `COC[C@H]1CCC[C@]12CN(CCc1ccccc1)CCO2`, for which the INHIBITION was -30.9%.

For the compound `O=C(Nc1ccccc1)c1n[nH]c(-n2cnnc2)n1`, the INHIBITION is given as -64.6%.

Consider `COC1CCN(c2ccc(NC(=O)C3CC3)cc2C(F)(F)F)CC1`, for which the INHIBITION is 7.84%.

For `Cc1nc(C2CCCN2CC(=O)NCCOc2ccccc2)no1` (stereo unspecified), the INHIBITION is -62.7%.

For `CC(=O)N1CCCC(c2nc(N(C)C)ncc2-c2cccc(F)c2)C1` (stereo unspecified), the INHIBITION is recorded as -1.35%.

On to `CN(C)C(=O)NC[C@@H]1OC[C@H]2CN(Cc3cccc(F)c3)CC[C@H]21`, for which the INHIBITION is given as -66.7%.

`Cc1cc(-n2cccn2)ccc1CN1C[C@@H](CN(C)C)[C@@H](CO)C1`: the INHIBITION turned out to be 51.7%.

In the case of `OCCNc1nccc(-c2c[nH]nc2-c2ccncc2)n1`, the INHIBITION is given as -56.1%.

For the compound `CCOCCN1CCN(Cc2cccc(C(=O)N(C)C)c2)CC1`, the INHIBITION is given as -117%.

For the compound `c1cnnc(NCC2CN(Cc3ccon3)CCO2)c1` (stereo unspecified), the INHIBITION is recorded as -114%.

Regarding `CCn1ccnc1CN1CCN(CC(=O)NC2CCOCC2)CC1`, the INHIBITION is -29%.

Consider `CNC(=O)C1Cn2ccnc2C2(CCN(Cc3nccs3)CC2)O1` (stereo unspecified), for which the INHIBITION was -118%.

Regarding `CN1CCN(C(CNC(=O)c2ccc(Cl)cc2F)c2cccs2)CC1` (stereo unspecified), the INHIBITION worked out at 53.9%.

Consider `CN(C)C(=O)CN1CCC(c2cncc(-c3cccc(Cl)c3)n2)CC1`, for which the INHIBITION is listed as -53.1%.

`Cc1[nH]c(=O)[nH]c(=O)c1CN1CCCC(CCc2ccc(F)cc2F)C1` (stereo unspecified): the INHIBITION is reported as 52%.

Consider `Cc1ccccc1CN1CCC2(COCc3cnc(N(C)C)nc32)C1` (stereo unspecified), for which the INHIBITION amounted to 54%.

Turning to `c1cncc(COCc2nnc3n2CCN(Cc2ccco2)C3)c1`, the INHIBITION is on record as -119%.

For the compound `Cc1noc([C@@H]2CCO[C@@H]3CCN(Cc4ccc(C)s4)C[C@@H]32)n1`, the INHIBITION is recorded as 10.3%.

As to `CC(O)CNCc1ccc(OCc2ccc3c(c2)OCCO3)cc1` (stereo unspecified), the INHIBITION was -169%.

As for `Cc1cc(C)c(CNC(=O)c2ccc3c(c2)CCC3)c(=O)[nH]1`, the INHIBITION is -48.6%.

As for `COc1ccc(C2Nc3cc(Cl)ccc3C3=NCCN32)cc1OC` (stereo unspecified), the INHIBITION was found to be 72.2%.

As for `COc1ccc(CCN2CCCC(CN(C)Cc3ccc(C)o3)C2)cc1` (stereo unspecified), the INHIBITION is recorded as -45.9%.

Turning to `CN(C)C1(CNC(=O)Cc2ccc(F)cc2)CCOCC1`, the INHIBITION is reported as 0.427%.

In the case of `Cn1cc(NC(=O)N2CCC2c2ccccc2)ccc1=O` (stereo unspecified), the INHIBITION is reported as 54.8%.

Take `Cc1cc(F)ccc1C(=O)N1C[C@@H]2COC[C@]2(CN(C)C)C1`: the INHIBITION is -31.2%.

Regarding `CC(=O)N1C[C@H](NS(=O)(=O)Cc2cccc(Cl)c2)[C@@H](C(C)C)C1`, the INHIBITION is reported as -62.4%.

`O=C(c1cnccn1)N1CCC2(CC1)CCN(Cc1ccccn1)C2=O`: the INHIBITION was determined as -85.2%.

For the compound `CN1CCN(c2nccc(-c3cncnc3C3CCCCC3)n2)CC1`, the INHIBITION was found to be 62.3%.

In the case of `Cn1ccnc1CN(Cc1ccccn1)Cc1ccccc1Cl`, the INHIBITION stood at 79.4%.

On to `CNc1cc(-c2ccc(COCCN)cc2)c2cc[nH]c2n1`, for which the INHIBITION was found to be 2.35%.
